Shown are actives, neighbours in structure and some others; about 2.3% of the full set was active somewhere.
proKLK7 act = activates the human kallikrein-7 zymogen. P49862. purified proKLK7, EDANS-DABCYL substrate fluorescence; 100% is mature enzyme control, 0% vehicle. activation, % at 7 µM. 370,000 compounds, 0.9% hits;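 active means activation above the mean of all tested compounds plus 3 SD, computed per campaign excluding outliers beyond control limits, cut at about 13% in these data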
ADAM10 inh = ADAM10 inhibition, QFRET primary screen; O14672; recombinant ADAM10, EDANS/DABCYL FRET peptide cleavage, 3 h; inhibition, % at 7 µM; 370,000 compounds, 0.62% hits;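 active means inhibition above a per-campaign cutoff equal to the mean of compounds falling between control-based bounds plus 3 SD, cut at about 20% in these data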
ADAM17 inh = ADAM17 inhibition, QFRET primary screen | P78536 | recombinant ADAM17, EDANS/DABCYL FRET peptide cleavage | inhibition, % at 6.95 µM | 370,000 compounds, 0.83% hits;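 active means inhibition above the mean of compounds lying between control limits plus 3 SD, set per campaign, cut at about 8.5% in these data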
Target sequence (P78536 215-824 limits assumed): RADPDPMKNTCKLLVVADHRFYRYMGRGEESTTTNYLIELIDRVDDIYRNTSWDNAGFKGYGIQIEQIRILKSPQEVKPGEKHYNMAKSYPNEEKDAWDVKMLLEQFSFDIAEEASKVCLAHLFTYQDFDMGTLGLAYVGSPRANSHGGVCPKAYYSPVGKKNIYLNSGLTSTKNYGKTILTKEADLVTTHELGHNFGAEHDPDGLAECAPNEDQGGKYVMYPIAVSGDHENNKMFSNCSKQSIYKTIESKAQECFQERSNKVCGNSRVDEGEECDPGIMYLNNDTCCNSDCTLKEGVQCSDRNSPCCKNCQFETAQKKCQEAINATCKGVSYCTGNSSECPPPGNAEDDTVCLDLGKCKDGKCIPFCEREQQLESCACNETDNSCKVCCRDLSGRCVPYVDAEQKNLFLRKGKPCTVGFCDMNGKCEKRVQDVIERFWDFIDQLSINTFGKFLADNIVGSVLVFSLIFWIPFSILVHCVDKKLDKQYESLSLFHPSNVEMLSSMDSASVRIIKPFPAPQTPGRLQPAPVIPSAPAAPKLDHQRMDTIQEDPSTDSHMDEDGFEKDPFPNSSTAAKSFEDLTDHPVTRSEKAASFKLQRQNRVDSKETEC
V-ATPase pHluor = alters yeast V-ATPase proton transport; S. cerevisiae, pHLuorin cytosolic pH fluorescence; response, % at 10 µM; 350,000 compounds, 0.37% hits; AID 504577; in the data active means response mostly above about 7.3%, no sharp cut-off; inactive means mostly below about 5.4%; further: actives read high
V-ATPase pH SP = regulators of yeast V-ATPase proton transport; shares compounds with V-ATPase pHluor; S. cerevisiae pHLuorin cytosolic pH; response, % at 10 µM; 980 compounds, 2% hits; in the data active means response above about 24%
proKLK7 act conf = proKLK7 activation, confirmation; shares compounds with proKLK7 act; purified proKLK7, EDANS-DABCYL substrate fluorescence; scaled: vehicle 0, mature enzyme 100; activation, % at 7 µM; 3,200 compounds, 68% hits; AID 686949;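 active means activation, as change over the incubation, above the mean of all tested compounds plus 3 SD, cut at about 13% in these data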
EDANS interfere = fluorescence interference counter-screen for KLK7 activators | shares compounds with proKLK7 act | EDANS-DABCYL substrate fluorescence interference, no enzyme, 4 h; solvent 0%, active enzyme control 100% | activation, % at 7 µM | 3,200 compounds, 80% hits;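 active means activation above the all-compound mean plus 3 SD, ignoring values outside control-based bounds, cut at about 4.8% in these data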;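 further: value is the 4 h activation minus the activation read at time zero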
K7 EDANS ctr = counter-screen for kallikrein-7 activators: EDANS-DABCYL interference, dose response; EC50, µM; EDANS-DABCYL peptide fluorescence interference, no enzyme; 250 compounds, 20% hits; shares compounds with proKLK7 act;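 active means compounds that raise the fluorescence signal in this interference counterscreen, with EC50 at or below 10 µM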;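 further: intact quenched peptide substrate alone read at 355 nm excitation and 520 nm emission; signal is fluorescence gain from T0 to T4 after four hours at room temperature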
ADAM10 confirm = human ADAM10 inhibition, confirmation; inhibition, % at 6.95 µM; ADAM10 QFRET peptide cleavage, EDANS fluorescence; 2,100 compounds, 1% hits; shares compounds with ADAM10 inh;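 active means inhibition above about 20% chosen separately for each screening run, limit read from the data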
ADAM17 ctr = ADAM17 inhibition, counter-screen for ADAM10 exosite hits. shares compounds with ADAM10 inh. ADAM17 QFRET peptide cleavage, EDANS fluorescence. inhibition, % at 6.95 µM. 2,100 compounds, 0.5% hits. AID 743214;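 active means mean triplicate inhibition above the solvent-only control wells' mean plus 3 SD, cut at about 12% in these data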
ADAM10 counter = counter-screen for ADAM17 exosite inhibitors: inhibitors of human ADAM10; recombinant ADAM10, EDANS/DABCYL FRET peptide cleavage, 3 h; inhibition, % at 6.95 µM; AID 743256; shares compounds with ADAM17 inh; 2,900 compounds, 47% hits;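 active means mean inhibition over the triplicate runs exceeds the activity threshold set in the earlier primary screen, cut at about 20% in these data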
ADAM17 confirm = confirmation of inhibitors of human ADAM17; shares compounds with ADAM17 inh; recombinant ADAM17, EDANS/DABCYL QFRET peptide cleavage; inhibition, % at 6.95 µM; 2,900 compounds, 65% hits; AID 743257;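 active means mean inhibition across replicates above the hit cutoff set in the primary screen, cut at about 8.5% in these data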
Numbers stand for hits; i = inactive; nt = no result given.

SMILES	proKLK7 act	ADAM10 inh	ADAM17 inh	V-ATPase pHluor	V-ATPase pH SP	proKLK7 act conf	EDANS interfere	others
COc1ccc2c(c1)C(=O)CC(O)(C(F)F)O2 (stereo unspecified)	45	i	i	i	nt	40	33
CCCCn1c(N)c(N(CC(C)C)C(=O)CC2OC(=O)c3ccccc32)c(=O)[nH]c1=O (stereo unspecified)	i	i	i	11	i	nt	nt
Cc1ccc(C(=O)C2CCN(CC(=O)N3CCCC3)CC2)cc1	i	i	i	nt	nt	nt	nt
O=C1C(Cl)=C(Nc2ccccc2)C(=O)c2ccccc21	i	i	i	i	nt	nt	nt
COC(=O)COc1ccc(-c2ccc(F)cc2)cc1C=O	13.4	i	i	6.2	i	i	i
CCN(C(=O)C1CCN(c2ncccn2)CC1)c1ccccc1	i	i	i	nt	nt	nt	nt
CCOC(=S)SCC(=O)N1CCc2cc(OC)c(OC)cc2C1C1C(=O)CC(C)(C)CC1=O (stereo unspecified)	25.8	i	i	20.3	i	i	i
CC1=C(C(=O)Nc2ccccc2)C(c2cccc([N+](=O)[O-])c2)Nc2nc3ccccc3n21 (stereo unspecified)	i	i	8.8	17.4	i	nt	nt	ADAM10 counter=i;ADAM17 confirm=i
CCOC(=O)Nc1c2ccccc2nc2ccccc12	13.8	i	i	i	i	37.9	42.6
COc1cccc(NC(=S)NNC(=O)c2ccccc2OC(F)F)c1	i	20.9	i	9.4	i	nt	nt	ADAM10 confirm=i;ADAM17 ctr=i
COc1ccccc1CNC(=O)c1oc2ccc(S(=O)(=O)N3CCOCC3)cc2c1C	i	i	i	i	nt	nt	nt
c1ccc(C[n+]2c(-c3ccccc3)csc2Nc2ccccc2)cc1	i	i	i	i	nt	nt	nt
CCC(Oc1ccccc1)C(=O)NC1C(=O)N2C1SC(C)(C)C2C(=O)O (stereo unspecified)	i	i	i	i	nt	nt	nt
CCCC1C2CN(C(C)C)CC=C2C(C#N)=C(N)C1(C#N)C#N (stereo unspecified)	24	i	i	i	nt	i	14
COc1ccccc1CNC(=O)c1oc2ccc(S(=O)(=O)N3CCCC3)cc2c1C	nt	nt	nt	7.2	i	nt	nt
COC(=O)c1ccc2nc(-c3cccc(Cl)c3)c(Cc3ccccc3C(F)(F)F)n2c1	i	i	i	nt	nt	nt	nt
COc1ccc2cc(C3CC=C(CO)CN3S(=O)(=O)c3ccccc3[N+](=O)[O-])n(C(=O)OC(C)(C)C)c2c1 (stereo unspecified)	i	i	i	nt	nt	nt	nt
CC1(C)CC(=O)C=C(c2ccccc2-c2ccc3c(c2)OCO3)C1=O	i	i	i	nt	nt	nt	nt
COc1cccc(N(C)C(=O)[C@@H](C)[C@@H](O)c2ccc(C(C)=O)cc2)c1	i	i	i	nt	nt	nt	nt
O=S1(=O)C=C(SCCN2CCCCC2)c2ccccc21	i	i	i	i	i	nt	nt
COCCCn1c(C(=O)NCCN2CCOCC2)cc2c(=O)n3cccc(C)c3nc21	15.3	i	i	8.2	i	37.5	28.3	K7 EDANS ctr=i
Cc1cc2c(nc1C)CCCN2S(=O)(=O)c1ccc(C(F)(F)F)cc1	i	i	i	nt	nt	nt	nt
